This is part of a sample that, as a whole, favours compounds with a hit. Of some 83,000 tested, about 20% had one in any assay.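 Negative percent growth values reflect cell death: -40 means 40% of the cells present at the start died, and -100 means all died.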 A number with no mark means an inactive call. Calls of active or inactive are those of the source. The calls were made as follows: active = growth percent below 10; inactive = the rest.

In this assay the test system is OVCAR-8 ovarian. The experiment in a line: NCI-60 one-dose screen, 48 h (100 = growth as untreated, 0 = no growth, -100 = all killed). As to conditions: 10 µM unless noted.
On to `N#C/C(=C\c1ccc(-c2ccc(Cl)cc2)o1)C(=O)Nc1ncc(Cc2ccc(Br)cc2)s1`, for which the growth was 6.49% (active). `O=C(COc1ccc(/C=C2\C(=O)Nc3ccc(Cl)cc32)cc1)Nc1ccc(Cl)cc1`: the growth is 60.1%.

Turning to `CC(O)c1cccc(/C(N)=N/C(N)=N/c2nc3ccccc3s2)c1` (stereo not given), the growth is 97.2%. Take `O=C(CN1CCN(c2cc(=O)[nH]c3ccc(F)cc23)CC1)N(c1ccccc1)c1ccccc1`: the growth is 108%. Take `Cn1c(SCC(=O)c2ccc(Br)cc2)nc2ccccc2c1=O`: the growth is 96.8%.

Consider `NC(N)=NS(=O)(=O)c1ccc(N=Nc2c(N)nn(-c3ccc([N+](=O)[O-])cc3[N+](=O)[O-])c2N)cc1`, for which the growth was 100%. With `Cc1cc2nc3c4cc(C#N)ccc4n(CCN(C)C)c3nc2cc1C`, the growth was -33.2% (active). In the case of `O=C(CCCCCCN1CC(=O)N2[C@@H](c3cccs3)c3[nH]c4ccccc4c3C[C@H]2C1=O)NO`, the growth was 61.7%. In the case of `O=C(CSc1nc2ccccc2c(=O)n1CCc1ccccc1)Nc1ccc(S(=O)(=O)Nc2ccc(Cl)nn2)cc1` it was 92%; in that of `CC1=C(C)C(=O)C(Nc2ccc(C)c(C)c2)=C(Br)C1=O`, 100%. In the case of `COc1cc(/C=C2/C(=O)Nc3ccc(Cl)cc32)ccc1OCc1ccc(Cl)cc1` it was 91.2%. For `Cc1ccc2c(n1)C(=O)C(Cl)=C(Nc1ccc(C(C)C)cc1)C2=O` the value was 8.76% (active); for `CN1CCN(c2ccc(Nc3nc(NCCNS(=O)(=O)c4ccccc4)c4sccc4n3)cc2)CC1`, 106%; for `CNC(=O)c1cc(N2CCc3cc(NC(=O)Nc4ccc(N5CCN(C)CC5)c(C(F)(F)F)c4)ccc32)ccn1`, 95.9%. In the case of `C=C(C)[C@@H]1CC[C@]2(COCCCNCCCN)CC[C@]3(C)[C@H](CC[C@@H]4[C@@]5(C)CC[C@H](O)C(C)(C)[C@@H]5CC[C@]43C)[C@@H]12`, the growth was -40.4% (active).

As for `CN1CCN(Cc2ccc(NC(=O)c3cncc(C#Cc4cnc5ccc(OCC6COC6)nn45)c3)cc2C(F)(F)F)CC1`, the growth was -54.5% (active).

In the case of `CCN(CC)S(=O)(=O)c1ccc(-c2nc(C(Cl)Cl)nc3cc(-c4ccc(F)cc4)nn23)cc1`, the growth was 27.6%. `O=C(COc1ccc(/C=C2\C(=O)Nc3ccc(F)cc32)cc1)Nc1ccccc1`: the growth was 98.7%. For the compound `CN1CCN(c2ccc(Nc3nc(NCCCNS(=O)(=O)c4ccc(F)cc4)c4sccc4n3)cc2)CC1`, the growth is 77.3%. `COc1cccc(N2CCN(C3=C(Cl)C(=O)c4ncccc4C3=O)CC2)c1`: the growth is 82.8%.

On to `C#CCOc1cccc(-c2nc(N)nc(Nc3ccccc3SSc3ccccc3Nc3nc(N)nc(-c4cccc(OCC#C)c4)n3)n2)c1`, for which the growth is 16.7%. For the compound `O=C(CSc1nnc(-c2ccc(Cl)cc2)n1-c1ccccc1)Nc1ccc(Cl)cc1`, the growth is 31%. In the case of `NC(=O)n1c(=O)n(-c2cccc(C(F)(F)F)c2)c(=O)c2cc(-c3ccc(F)cc3F)ccc21` it was 8.4% (active); in that of `C#CCOc1ccc(/C=N/Nc2nc(-c3ccc(OC)cc3)cs2)cc1`, 84.9%.

In the case of `O=C(CSc1nnc(-c2ccc(Cl)cc2)n1-c1ccccc1)Nc1ccccc1Cl`, the growth is 67.2%. For `CCOC(=O)c1c(NC(=O)c2cccc(C(F)(F)F)c2)sc2c3c(ccc12)OCN(C)C3` the value was -41.6% (active); for `CN1CCN(Cc2ccc(NC(=O)c3cncc(C#Cc4cnc5ccc(OCCCS(C)(=O)=O)nn45)c3)cc2C(F)(F)F)CC1`, -20.5% (active); for `CCOC(=O)c1c(NCC(=O)Nc2cccc([N+](=O)[O-])c2)sc(C(C)=O)c1C`, -8.65% (active). For `N#Cc1c(-c2cccs2)cc(-c2cnccn2)nc1SCC(=O)N/N=C/c1ccccc1` the value was 43.4%; for `CN1CCN(Cc2ccc(NC(=O)c3cncc(C#Cc4cnc5ccc(O[C@@H]6CCOC6)nn45)c3)cc2C(F)(F)F)CC1`, -60.1% (active). For `O=C(CCCCCCNC(=O)c1csc(Br)n1)NO` the value was 23.5%; for `O=C(NCCNc1cc(-c2cn(-c3ccccc3)nc2-c2cccc(O)c2)ccn1)Nc1cc(C(F)(F)F)cc(C(F)(F)F)c1`, 98.5%. Take `COC(=O)c1ccc(NC2=C(Cl)C(=O)c3nc(C)ccc3C2=O)cc1`: the growth is 70.1%. As to `CCOP(=O)(OCC)OC[C@]12CCC(C)(C)C[C@H]1C1=CC[C@@H]3[C@@]4(C)CC[C@H](OP(=O)(OCC)OCC)C(C)(C)[C@@H]4CC[C@@]3(C)[C@]1(C)CC2`, the growth is 60.4%. In the case of `C/C(=N/N)c1nnn(-c2ccc(Br)cc2)c1C` it was 102%; in that of `O=C(N/N=C\c1ccc(F)cc1)c1ccc2nc(-c3ccc(Br)cc3)[nH]c2c1`, 27.4%; in that of `O=C1Nc2ccc(F)cc2/C1=C\C(=O)c1ccc(NS(=O)(=O)c2ccccc2)cc1`, 91.1%. For `CCCCCc1ccc(S(=O)(=O)Nc2cc(-c3csc(N)n3)ccc2OC)cc1` the value was 95.9%; for `CN1CCN(c2ccc(Nc3nc(NCCNS(=O)(=O)c4ccc5ccccc5c4)c4sccc4n3)cc2)CC1`, 60.3%; for `CCn1c2ccc(/C=N/N(C)S(=O)(=O)CCN(C)C)cc2c2cc(/C=N/N(C)S(=O)(=O)CCN(C)C)ccc21`, 48.9%.

(Values after PubChem BioAssay (NCI).)
